Values joined by “and” are separate entries in the source; they are usually repeats but may differ in a detail not shown here. Equal entries are not always repeated. Unmarked numbers belong to inactive results. Inconclusive results are not listed. A call without a number means that no potency is given here. Active and inactive are the calls of the source. Unless noted, the call rests on the fitted dose curve; in most records, active means well fitted curve in the direction sought with a large enough effect; inconclusive means small, poorly fitted or top-dose-only effect, or another doubt; inactive means no such curve, though single readings can be large; an effect the other way counts as inactive or inconclusive.
How the values were obtained:
[1] = qHTS assay for measurement of the activity of small molecule inhibitors on Zika virus induced Caspase-3 activity in human iPSC derived neural progenitor cells (hNPCs) (AID 1224857); further: nearly all actives have a fitted effect of over 65% in size
How it was run: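 Zika virus (2 FFU/cell) infection of human iPSC-derived NPCs, 6 h, following 1 h compound preincubation. Read-out: Caspase-Glo 3/7 luminescence.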

[2] = qHTS assay for measurement of the activity of small molecule inhibitors on Zika virus induced Caspase-3 activity in human astrocytoma cells (AID 1224859)
How it was run: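 Caspase activation in ZIKV-infected SNB-19 cells (2 FFU/cell, 6 h) measured by Caspase-Glo 3/7 luminescence after 30 min RT; compound pre-incubated 1 h; normalised to uninfected and infected controls.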

[3] = qHTS for compounds that reverse cellular toxicity of Amyloid beta (A-beta) peptide in yeast: LOPAC Validation Assay (AID 720559)
How it was run: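 Rescue of A-beta toxicity was scored as yeast growth by 600 nm absorbance after 48 hr at 30 C with compound. Normalization used DMSO (negative) and equimolar ferric chloride plus clioquinol (positive).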

[4] = qHTS for Activators of Parkin Expression: LOPAC Validation Assay (NLuc Reporter) (AID 720572)
How it was run: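 Parkin promoter-driven FLuc/NLuc neuronal reporter cells; 24 h plating, 7-pt dose response, 24 h at 37 C/5% CO2; FLuc then NanoLuc reagent, 10 min each, luminescence; DMSO/positive control normalized.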

[5] = target: T1, Hexokinase-4 (Homo sapiens) + Glucokinase regulatory protein (Homo sapiens) (UniProt P35557+Q14397); assay: qHTS assay for inhibitors of recombinant human GCK-GKRP interaction: Diaphorase-coupled assay (AID 743205)
How it was run: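 A kinetic fluorescence read (Ex 525/Em 590 nm, every minute for 30 minutes) tracked resorufin from a G6PDH-diaphorase coupled GCK reaction. It contained 10 nM GST-GCK, 10 nM FLAG-GKRP, 5 mM glucose, 0.4 mM ATP in Hepes pH 7.6. Normalized to with/without-enzyme DMSO controls.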

[6] = target: T1, Hexokinase-4 (Homo sapiens) + Glucokinase regulatory protein (Homo sapiens); assay: qHTS assay for inhibitors of recombinant human GCK-GKRP interaction: HTRF assay (AID 743207)
How it was run: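 After 60 min equilibration at room temperature with anti-FLAG XL665 and anti-GST antibodies, FRET ratio (665/615 nm, excitation 320 nm) was read. Proteins: GST-GCK and FLAG-GKRP, each 5 nM, plus 2 uM S6P, pH 7.1 buffer; GCK-free wells define minimum signal.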

[7] = qHTS Assay for Identifying Gametocytocidal Compounds (AID 743244); further: potency means the concentration at half of the fitted maximal effect;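 on max response: actives lower the fluorescent signal which means gametocytes are killed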; details: P. falciparum 3D7 stage III-V gametocytes, alamarBlue, 72 h; max response: hits give low values
How it was run: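 Fluorescence at Ex 525/Em 598 nm, recorded 24 h after alamarBlue addition, reports residual metabolic activity of 3D7 gametocytes (stages III–V) following 72 h compound exposure at 37 °C, 5% CO2.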

[8] = qHTS assay for small molecule agonists of the antioxidant response element (ARE) signaling pathway measured by Nrf2-dependant transcriptional activity (AID 720636; active means well fitted curve in the direction sought with a large enough effect in the repeat runs; an effect the other way counts as inactive or inconclusive)
How it was run: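 ARE-luc HepG2 cells carrying an Nrf2-responsive luciferase reporter were plated in medium with 1% dialyzed FBS, left 6 hr at 37 C to attach, then exposed to compound for 16 hr. Luciferase luminescence was read after ONE-Glo addition.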

[9] = qHTS assay for small molecule antagonists of the retinoid-related orphan receptor gamma (ROR-gamma) signaling pathway - cell viability counter screen (AID 720652; active means well fitted curve in the direction sought with a large enough effect in the repeat runs; an effect the other way counts as inactive or inconclusive;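 further: potency means the concentration at half of the fitted maximal effect; compound exposure lasted 16 hr before ATP read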)
How it was run: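 Luminescence from CellTiter-Glo after 30 min at room temperature reported cellular ATP as the cytotoxicity measure. Cells were the CHO reporter line with doxycycline-induced ROR-gamma expression, exposed to compound for 16 hr at 37 C.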

[10] = qHTS assay for small molecule agonists of the antioxidant response element (ARE) signaling pathway measured by Nrf2-dependant transcriptional activity - cell viability counter screen (AID 720653; active means well fitted curve in the direction sought with a large enough effect in the repeat runs; an effect the other way counts as inactive or inconclusive); details: ARE-bla HepG2 viability, CellTiter-Glo ATP luminescence, 16 h; hits give low values
How it was run: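 Cytotoxicity counter screen: intracellular ATP quantified by CellTiter-Glo luminescence in the same ARE-bla HepG2 plates, after 16 h compound exposure and a 2 h beta-lactamase substrate step.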

T1 sequence (P35557 whole entry, looked up): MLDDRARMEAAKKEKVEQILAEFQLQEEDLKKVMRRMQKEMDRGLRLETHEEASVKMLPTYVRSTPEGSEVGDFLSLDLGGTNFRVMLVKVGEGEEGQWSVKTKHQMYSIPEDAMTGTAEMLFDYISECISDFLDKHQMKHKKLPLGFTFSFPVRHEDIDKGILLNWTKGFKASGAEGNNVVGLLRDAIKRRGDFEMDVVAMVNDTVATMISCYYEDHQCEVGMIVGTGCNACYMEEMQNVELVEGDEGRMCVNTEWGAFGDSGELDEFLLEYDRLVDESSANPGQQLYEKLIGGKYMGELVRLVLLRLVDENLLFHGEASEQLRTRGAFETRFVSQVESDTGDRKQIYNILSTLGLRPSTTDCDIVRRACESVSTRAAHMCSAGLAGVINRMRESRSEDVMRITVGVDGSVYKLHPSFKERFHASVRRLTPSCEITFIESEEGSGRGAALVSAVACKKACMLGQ
T1 sequence (Q14397 whole entry, looked up): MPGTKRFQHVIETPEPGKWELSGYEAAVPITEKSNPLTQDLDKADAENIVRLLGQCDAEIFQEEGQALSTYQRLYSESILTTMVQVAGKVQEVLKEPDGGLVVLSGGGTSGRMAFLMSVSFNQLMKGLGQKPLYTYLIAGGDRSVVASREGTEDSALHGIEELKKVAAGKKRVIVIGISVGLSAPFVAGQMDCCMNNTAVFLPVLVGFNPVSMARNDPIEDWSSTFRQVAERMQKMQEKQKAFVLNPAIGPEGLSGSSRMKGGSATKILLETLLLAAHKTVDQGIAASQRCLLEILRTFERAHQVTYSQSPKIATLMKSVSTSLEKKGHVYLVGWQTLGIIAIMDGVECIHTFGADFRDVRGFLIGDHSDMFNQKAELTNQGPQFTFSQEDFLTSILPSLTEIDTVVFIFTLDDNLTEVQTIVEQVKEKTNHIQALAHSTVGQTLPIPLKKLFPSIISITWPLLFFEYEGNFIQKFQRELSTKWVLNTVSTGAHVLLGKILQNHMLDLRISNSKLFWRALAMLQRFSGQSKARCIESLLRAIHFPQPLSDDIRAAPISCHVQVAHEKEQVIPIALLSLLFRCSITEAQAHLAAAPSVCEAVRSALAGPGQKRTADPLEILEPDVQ

Q: For `COc1cc2c(cc1OC)C(C(C(=O)N(CCc1ccc(OC)c(OC)c1OC)CCc1ccc(OC)c(OC)c1OC)c1ccccc1)=NCC2` (stereo unspecified), which outcome [1] is on record?
A: The outcome was “inactive”.

Q: What about the outcome [2] of the same compound?
A: The outcome was “inactive”.

Q: Which outcome [1] does the source give for `N[C@@H](CCC(=O)N[C@@H](CS)C(=O)NCC(=O)O)C(=O)O` here?
A: The outcome was “inactive”.

Q: And the outcome [2]?
A: Its outcome is “inactive”.

Q: What does the source list for `COc1cc2c(cc1OC)[C@@H]1CC(=O)[C@@H](CC(C)C)CN1CC2`?
A: outcome [1]: inactive; outcome [2]: inactive

Q: With `N[C@H](Cc1c[nH]c2ccccc12)C(=O)O` as the compound, how does the outcome [1] read?
A: Its outcome is “inactive”.

Q: Which outcome [1] does the source give for `Cc1ccccc1C(=O)Nc1ccc(C(=O)N2CCCC(N(C)C)c3ccccc32)cc1` (stereo unspecified) here?
A: The outcome was “inactive”.

Q: And the outcome [2]?
A: The outcome was “inactive”.

Q: For `c1ccc(-c2ccc(C(c3ccccc3)n3ccnc3)cc2)cc1` (stereo unspecified), which outcome [1] is on record?
A: The outcome was “inactive”.

Q: And the outcome [2]?
A: The outcome was “inactive”.

Q: Which results are given for `O=c1c(-c2ccccc2)c1-c1ccccc1`?
A: outcome [1]: inactive; outcome [2]: inactive

Q: Which outcome [1] does the source give for `CC(C)N=C(N)/N=C(\N)Nc1ccc(Cl)cc1` here?
A: The outcome was “inactive”.

Q: What about the outcome [2] of the same compound?
A: The outcome was “inactive”.

Q: For `CCCCCCCCCCCCCCCC[N+](C)(C)CCN(Cc1ccc(OC)cc1)c1ncccn1`, which outcome [1] is on record?
A: The outcome was “inactive”.

Q: What about the outcome [2] of the same compound?
A: Its outcome is “inactive”.

Q: Which results are given for `CCCCCCCCCCCCCCNCCO`?
A: outcome [1]: inactive; outcome [2]: inactive

Q: With `CC(=O)c1ccc2c(c1)N(CCCN1CCC(CCO)CC1)c1ccccc1S2` as the compound, how does the outcome [1] read?
A: Its outcome is “inactive”.

Q: What does the source list for `CC(=O)[C@H]1CC[C@H]2[C@@H]3C[C@H](C)C4=CC(=O)CC[C@]4(C)[C@H]3[C@@H](O)C[C@]12C`?
A: outcome [1]: inactive; outcome [2]: inactive

Q: With `CCCC(=O)Nc1ccc(OCC(O)CNC(C)C)c(C(C)=O)c1` (stereo unspecified) as the compound, how does the outcome [1] read?
A: Its outcome is “inactive”.

Q: With `OC[C@H]1O[C@H](O[C@]2(CCl)O[C@H](CCl)[C@@H](O)[C@@H]2O)[C@H](O)[C@@H](O)[C@H]1Cl` as the compound, how does the outcome [1] read?
A: Its outcome is “inactive”.

Q: Which outcome [1] does the source give for `COc1ccc(C2C(=O)c3ccccc3C2=O)cc1` here?
A: The outcome was “inactive”.

Q: Which outcome [1] does the source give for `COc1cc(C=C2CCC/C(=C\c3ccc(O)c(OC)c3)C2=O)ccc1O` here?
A: The outcome was “inactive”.

Q: What about the outcome [2] of the same compound?
A: Its outcome is “inactive”.

Q: For `CCOc1ccc2nc3cc(N)ccc3c(N)c2c1`, which outcome [1] is on record?
A: The outcome was “inactive”.

Q: And the outcome [2]?
A: The outcome was “inactive”.

Q: With `Cc1c(C(N)=O)cc([N+](=O)[O-])cc1[N+](=O)[O-]` as the compound, how does the outcome [1] read?
A: Its outcome is “inactive”.

Q: For `CN1CCC[C@@H]1c1cccnc1`, which outcome [1] is on record?
A: The outcome was “inactive”.

Q: What about the outcome [2] of the same compound?
A: Its outcome is “inactive”.

Q: What does the source list for `C=C1C(=C/C=C2\CCC[C@]3(C)[C@@H]([C@H](C)/C=C/[C@@H](O)C4CC4)CC[C@@H]23)C[C@@H](O)C[C@@H]1O`?
A: outcome [1]: inactive; outcome [2]: inactive

Q: Which results are given for `CCC(NC(C)C)C(O)c1ccc(O)c(O)c1` (stereo unspecified)?
A: outcome [3]: inactive; outcome [4]: inactive; outcome [5]: inactive; outcome [6]: inactive; max response [7]: -4.31%; outcome [1]: inactive; outcome [2]: inactive

Q: With `NC(=NCCCCCCN=C(N)/N=C(\N)Nc1ccc(Cl)cc1)/N=C(\N)Nc1ccc(Cl)cc1` as the compound, how does the Potency [8] read?
A: Its Potency is “inactive”.

Q: And the Potency [9]?
A: The Potency was 42.2 µM (active).

Q: And the max response [10]?
A: Its max response is -4.14%.

Q: What about the Potency [7] of the same compound?
A: The Potency was 7.08 µM (active).

Q: What about the outcome [1] of the same compound?
A: Its outcome is “inactive”.

Q: And the outcome [2]?
A: The outcome was “inactive”.

Q: For `CC(=O)O[C@H]1C[C@@H]2CC[C@@H]3[C@H](CC[C@@]4(C)[C@H]3C[C@H]([N+]3(C)CCCCC3)[C@@H]4OC(C)=O)[C@@]2(C)C[C@@H]1[N+]1(C)CCCCC1`, which outcome [3] is on record?
A: The outcome was “inactive”.

Q: And the outcome [4]?
A: Its outcome is “inactive”.

Q: What about the outcome [5] of the same compound?
A: The outcome was “inactive”.

Q: What about the outcome [6] of the same compound?
A: Its outcome is “inactive”.

Q: And the max response [7]?
A: The max response was -9.72% and 10.5%.

Q: What about the outcome [1] of the same compound?
A: The outcome was “inactive”.

Q: What about the outcome [2] of the same compound?
A: Its outcome is “inactive”.

Q: What does the source list for `O=C(CCCN1CCC(O)(c2ccc(Br)cc2)CC1)c1ccc(F)cc1`?
A: outcome [1]: inactive; outcome [2]: inactive

Q: With `CNCCC=C1c2ccccc2CCc2ccccc21` as the compound, how does the outcome [3] read?
A: The outcome was “inactive”.

Q: What about the outcome [4] of the same compound?
A: The outcome was “inactive”.

Q: And the outcome [5]?
A: Its outcome is “inactive”.

Q: What about the outcome [6] of the same compound?
A: Its outcome is “inactive”.

Q: What about the outcome [1] of the same compound?
A: The outcome was “inactive”.

Q: And the outcome [2]?
A: The outcome was “inactive”.

Q: For `C/C=C(/C(=C/C)c1ccc(O)cc1)c1ccc(O)cc1`, which outcome [1] is on record?
A: The outcome was “inactive”.

Q: What about the outcome [2] of the same compound?
A: The outcome was “inactive”.

Q: Which results are given for `N[C@@H](Cc1cnc[nH]1)C(=O)O`?
A: outcome [3]: inactive; outcome [4]: inactive; outcome [5]: inactive; outcome [6]: inactive; max response [7]: 4.12% and 12.1%; outcome [1]: inactive; outcome [2]: inactive

Q: With `CCCC1O[C@@H]2C[C@H]3[C@@H]4CCC5=CC(=O)C=C[C@]5(C)[C@H]4[C@@H](O)C[C@]3(C)[C@]2(C(=O)CO)O1` (stereo partly specified) as the compound, how does the outcome [3] read?
A: The outcome was “inactive”.

Q: What about the outcome [4] of the same compound?
A: The outcome was “inactive”.

Q: And the outcome [5]?
A: Its outcome is “inactive”.

Q: What about the outcome [6] of the same compound?
A: Its outcome is “inactive”.

Q: What about the max response [7] of the same compound?
A: The max response was -5.95% and 18.2%.

Q: What about the outcome [1] of the same compound?
A: Its outcome is “inactive”.

Q: What about the outcome [2] of the same compound?
A: The outcome was “inactive”.

Q: What does the source list for `Oc1cc(O)c2c(c1)O[C@H](c1ccc(O)c(O)c1)[C@H](O)C2`?
A: outcome [1]: inactive; outcome [2]: inactive

Q: For `O=C(CCN1CCC(c2ccccc2)C1)c1ccc2c(c1)OCCO2` (stereo unspecified), which outcome [1] is on record?
A: Its outcome is “inactive”.

Q: What about the outcome [2] of the same compound?
A: Its outcome is “inactive”.

Q: What does the source list for `O=C1CCC(c2ccc(-n3ccnc3)cc2)=NN1`?
A: outcome [3]: inactive; outcome [4]: inactive; outcome [5]: inactive; outcome [6]: inactive; max response [7]: -0.884% and -6.59%; outcome [1]: inactive; outcome [2]: inactive

Q: For `C[C@@H]1C(=O)NC2=Nc3cccc(Cl)c3CN21`, which outcome [3] is on record?
A: Its outcome is “inactive”.

Q: And the outcome [4]?
A: The outcome was “inactive”.

Q: And the outcome [5]?
A: Its outcome is “inactive”.

Q: And the outcome [6]?
A: The outcome was “inactive”.

Q: And the max response [7]?
A: The max response was -15.6% and 9.95%.

Q: And the outcome [1]?
A: The outcome was “inactive”.

Q: And the outcome [2]?
A: Its outcome is “inactive”.

Q: With `CC[C@H](C)C(=O)O[C@H]1CCC=C2C=C[C@H](C)[C@H](CC[C@@H]3C[C@@H](O)CC(=O)O3)[C@H]21` as the compound, how does the outcome [3] read?
A: Its outcome is “inactive”.

Q: And the outcome [5]?
A: Its outcome is “inactive”.

Q: And the outcome [6]?
A: The outcome was “inactive”.

Q: And the outcome [1]?
A: The outcome was “inactive”.

Q: And the outcome [2]?
A: The outcome was “inactive”.

From PubChem BioAssay (NCATS)
